Measured values reported in PubChem BioAssay (EPA / NIEHS).
Values joined by “and” are separate entries in the source; they are usually repeats but may differ in a detail not shown here. Equal values may be shown once. Inconclusive results are not listed. Active and inactive are the calls of the source. How the source made its calls, unless noted: active means hit-call score of the fitted dose curve at least 0.9, where 1 is the maximum; inactive means score below 0.9.

Assays:
[1] = target: Nuclear respiratory factor 1 (Homo sapiens) (UniProt Q16656); assay: ATG_NRF1_CIS: Attagene CIS-FACTORIAL HepG2 Assay for human Nuclear Respiratory Factor 1 (NRF1) Orphan Gene (AID 2282987); conditions: HepG2 NRF1 cis-element reporter, Attagene multiplex; actives raise or lower the signal
Method in brief: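 Multiplexed cis-reporter assay, HepG2 cells, 24 h treatment. Total RNA → oligo(dT) RT → PCR with reporter-specific primers → 6-FAM primer extension → HpaI cut → CE. Bidirectional fit vs DMSO.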

[2] = ATG_NFI_CIS: Attagene CIS-FACTORIAL HepG2 Assay for human Nuclear Factor I (NFI) (AID 2282989); conditions: HepG2 cis-regulatory reporter, NFI response element transcription; actives raise or lower the signal
Method in brief: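 Multiplexed cis-reporter system in human HepG2 cells reports native TF activity as reporter mRNA induction 24 h post-dose. Fragments labelled with 6-FAM, HpaI-digested and resolved by capillary electrophoresis; activity fitted both directions versus DMSO.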

[3] = target: Myc proto-oncogene protein (Homo sapiens) (UniProt P01106); assay: ATG_Myc_CIS: Attagene CIS-FACTORIAL HepG2 Assay for human Myelocytomatosis (Myc) Proto-Oncogene Transcription Factor (AID 2282990); conditions: HepG2, Attagene cis-reporter transcription factor activity; actives raise or lower the signal
Method in brief: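 Fluorescence intensity of reporter-specific cDNA fragments, separated by capillary electrophoresis, gives the signal. Transfected HepG2 cells carrying cis-promoter reporter constructs are incubated with compound for 24 h; DMSO serves as baseline.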

[4] = ATG_NF_kB_CIS: Attagene CIS-FACTORIAL HepG2 Assay for human Nuclear Factor Kappa B (NF-kB) (AID 2282991); conditions: HepG2 Attagene cis-factorial NF-kB reporter mRNA; actives raise or lower the signal
Method in brief: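 Transient MRTU transfection of human HepG2 liver cells → 24 h chemical exposure → total RNA, oligo(dT) RT → PCR, 6-FAM primer extension, HpaI digest 2 h 37 C → CE fragment analysis. Bidirectional fitting, DMSO negative control.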

[5] = ATG_NRF2_ARE_CIS: Attagene CIS-FACTORIAL HepG2 Assay for human Nuclear Factor Erythroid 2 Related Factor 2 (NFR2) response to Antioxidant Response Elements (ARE) (AID 2282992); conditions: HepG2 Attagene ARE/NRF2 reporter, transcription factor activity; actives raise or lower the signal;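 on AC50: reporter mRNA level measured by RT-PCR and capillary electrophoresis fluorescence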
Method in brief: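 Endogenous transcription factor activity in human liver HepG2 cells is tracked via a cis-element-driven reporter within a multiplexed set. mRNA induction is read by RT-PCR and capillary electrophoresis after 24 h, with DMSO as baseline.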

[6] = ATG_Oct_MLP_CIS: Attagene CIS-FACTORIAL HepG2 Assay for human Octamer-Binding Transcription Factor (Oct) (AID 2282993); conditions: HepG2 Attagene cis-factorial Oct reporter, mRNA; actives raise or lower the signal
Method in brief: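 After 24 h compound exposure, transfected HepG2 cells were lysed for total RNA; reporter-specific cDNA was PCR-amplified, fluorescently labelled and sized by capillary electrophoresis. Bidirectional curve fitting used DMSO as baseline.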

[7] = target: Cellular tumor antigen p53 (Homo sapiens) (UniProt P04637); assay: ATG_p53_CIS: Attagene CIS-FACTORIAL HepG2 Assay for human p53 Transcription Factor (AID 2282994); conditions: HepG2 p53 cis-element reporter, Attagene mRNA; actives raise or lower the signal
Method in brief: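 Steps: transfect HepG2 with multiplexed cis reporter constructs; dose chemicals 24 h; extract RNA, reverse-transcribe, PCR-amplify reporter sequences; FAM-label, HpaI-digest, resolve fragments by CE. Activity fitted both directions relative to DMSO.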

[8] = BSK_3C_TissueFactor: BioMAP Diversity Plus: 3C Assay for Tissue Factor Biomarker Activity (AID 2282997); conditions: BioMAP 3C HUVEC, tissue factor biomarker readout; actives raise or lower the signal
Method in brief: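 Tissue factor on primary human umbilical vein endothelium was read by ELISA 24 h after dosing, gain or loss relative to DMSO. Cytotoxicity ran alongside via SRB (0.1%, TCA-fixed, 560 nm).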

[9] = BSK_3C_uPAR: BioMAP Diversity Plus: 3C Assay for Urokinase-type plasminogen activator receptor (uPAR) Biomarker Activity (AID 2282998); conditions: BioMAP 3C HUVEC, uPAR biomarker ELISA; actives raise or lower the signal
Method in brief: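 Values derive from bidirectional curve fitting relative to DMSO, which served as baseline of activity. uPAR was measured by ELISA in human umbilical vein endothelial primary cultures 24 h after compound addition.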

[10] = BSK_3C_VCAM1: BioMAP Diversity Plus: 3C Assay for Vascular cell adhesion molecule 1 (VCAM1) Biomarker Activity (AID 2282999); conditions: BioMAP 3C HUVEC, VCAM1 ELISA, cytokine-stimulated; actives raise or lower the signal
Method in brief: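 HUVEC primary cells, 24 h compound exposure; VCAM-1 by ELISA; gain/loss of signal fitted bidirectionally vs DMSO baseline.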

[11] = BSK_4H_Eotaxin3: BioMAP Diversity Plus: 4H Assay for Eotaxin 3 Biomarker Activity (AID 2283000); conditions: primary human endothelial cells (HUVEC); actives raise or lower the signal
Method in brief: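 Human umbilical vein endothelial cells (BSK_4H system) dosed with test chemical; Eotaxin-3 (CCL26) measured by ELISA 24 h after dosing. Bidirectional curve fitting relative to DMSO negative control as baseline.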

[12] = target: human Peroxisome Proliferator-activated Receptor delta (PPARd), PPARD (gene 5467) (UniProt Q03181); assay: ATG_PPARd_TRANS: Attagene TRANS-FACTORIAL HepG2 Assay for human Peroxisome Proliferator-activated Receptor delta (PPARd) (AID 2283002; active means hit-call score of the fitted dose curve at least 0.9, where 1 is the maximum)
Method in brief: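 Fluorescence from capillary electrophoresis of labelled RT-PCR reporter fragments gives the signal; DMSO sets baseline. Cells: HepG2 transiently carrying GAL4-UAS reporter units plus chimeric nuclear receptor-Gal4 proteins, exposed to chemicals for 24 h.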

[13] = read-out: Intercellular Adhesion Molecule 1 (ICAM1), ICAM1 (gene 3383); assay: BSK_3C_ICAM1: BioMAP Diversity Plus: 3C Assay for Intercellular Adhesion Molecule 1 (ICAM1) Biomarker Activity (AID 2283003); conditions: primary human endothelial cells (HUVEC); actives raise or lower the signal
Method in brief: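 Chemicals are dosed onto primary human umbilical vein endothelium (3C system). After 24 h, ICAM-1 is measured by ELISA, and responses are fitted bidirectionally relative to DMSO.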

[14] = target: human Retinoic Acid Receptor beta (RARb), RARB (gene 5915) (UniProt P10826); assay: ATG_RARb_TRANS: Attagene TRANS-FACTORIAL HepG2 Assay for human Retinoic Acid Receptor beta (AID 2283004; active means hit-call score of the fitted dose curve at least 0.9, where 1 is the maximum)
Method in brief: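 Induction of reporter mRNA from a chimeric RARb-Gal4 construct was measured by RT-PCR, FAM labelling, HpaI digestion and capillary electrophoresis. Measurements followed 24 h compound treatment of transiently transfected human HepG2 liver cells, with DMSO as baseline.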

[15] = target: Retinoic acid receptor alpha (Homo sapiens) (UniProt P10276); assay: ATG_RARa_TRANS: Attagene TRANS-FACTORIAL HepG2 Assay for human Retinoic Acid Receptor alpha (RARa) (AID 2283005; active means hit-call score of the fitted dose curve at least 0.9, where 1 is the maximum)
Method in brief: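 HepG2 transiently transfected with multiplex GAL4-UAS reporter units including a human RARa–GAL4 chimera; 24 h compound exposure. Reporter mRNA quantified by RT-PCR, 6-FAM labeling and capillary electrophoresis; gain of signal versus DMSO.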

[16] = BSK_3C_Proliferation: Cell Proliferation Assessment in the BioMAP Diversity Plus: 3C Assay (AID 2283006); conditions: primary human endothelial cells (HUVEC);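 on AC50: potency may reflect either rise or fall in cell number versus DMSO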
Method in brief: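 Cells (human umbilical vein endothelial, sub-confluent) receive test chemical; after 48 h they are fixed in 10% trichloroacetic acid, stained with 0.1% SRB and read at 560 nm. Activity is referenced to DMSO, fitting increases and decreases.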

[17] = target: Peroxisome proliferator-activated receptor gamma (Homo sapiens) (UniProt P37231); assay: ATG_PPARg_TRANS: Attagene TRANS-FACTORIAL HepG2 Assay for human Peroxisome Proliferator-activated Receptor-gamma (PPARg) (AID 2283007; active means hit-call score of the fitted dose curve at least 0.9, where 1 is the maximum)
Method in brief: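 Transient transfection of HepG2 with GAL4-UAS-driven reporter units; chemical dosing 24 h; total RNA → oligo(dT) RT → PCR with reporter primers → 6-FAM primer extension → HpaI digest 2 h 37 C → capillary electrophoresis. Positive direction vs DMSO.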

[18] = target: Nuclear receptor subfamily 1 group I member 2 (Homo sapiens) (UniProt O75469); assay: ATG_PXR_TRANS: Attagene TRANS-FACTORIAL HepG2 Assay for human Pregnane X Receptor (PXR) (AID 2283008; active means hit-call score of the fitted dose curve at least 0.9, where 1 is the maximum)
Method in brief: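 HepG2 transfected (FuGene 6) with GAL4-UAS reporter units + PXR-Gal4 chimera; dosed 24 h. Total RNA → oligo(dT) RT → PCR → 6-FAM primer extension → HpaI cut → CE. Gain-of-signal vs DMSO.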

[19] = target: human Retinoic Acid Receptor gamma (RARg), RARG (gene 5916) (UniProt P13631); assay: ATG_RARg_TRANS: Attagene TRANS-FACTORIAL HepG2 Assay for human Retinoic Acid Receptor gamma (RARg) (AID 2283009; active means hit-call score of the fitted dose curve at least 0.9, where 1 is the maximum)
Method in brief: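 TRANS format measured activity of exogenous NR-GAL4 fusion (RARg) in transfected HepG2 liver cells after 24 h dosing. Induced reporter RNA was detected by RT-PCR/capillary electrophoresis fluorescence, analysed in the positive direction against DMSO.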

[20] = target: human Peroxisome Proliferator-activated Receptor alpha (PPARa), PPARA (gene 5465) (UniProt Q07869); assay: ATG_PPARa_TRANS: Attagene TRANS-FACTORIAL HepG2 Assay for human Peroxisome Proliferator-activated Receptor alpha (PPARa) (AID 2283001; active means hit-call score of the fitted dose curve at least 0.9, where 1 is the maximum)
Method in brief: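 HepG2, transient MRTU transfection, 24 h treatment. RT-PCR → FAM labelling → capillary electrophoresis. Fit vs DMSO, positive direction.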

Measured: AC50

Retinoic acid receptor alpha (Homo sapiens), sequence (P10276 whole entry, looked up, the tested form may be a part): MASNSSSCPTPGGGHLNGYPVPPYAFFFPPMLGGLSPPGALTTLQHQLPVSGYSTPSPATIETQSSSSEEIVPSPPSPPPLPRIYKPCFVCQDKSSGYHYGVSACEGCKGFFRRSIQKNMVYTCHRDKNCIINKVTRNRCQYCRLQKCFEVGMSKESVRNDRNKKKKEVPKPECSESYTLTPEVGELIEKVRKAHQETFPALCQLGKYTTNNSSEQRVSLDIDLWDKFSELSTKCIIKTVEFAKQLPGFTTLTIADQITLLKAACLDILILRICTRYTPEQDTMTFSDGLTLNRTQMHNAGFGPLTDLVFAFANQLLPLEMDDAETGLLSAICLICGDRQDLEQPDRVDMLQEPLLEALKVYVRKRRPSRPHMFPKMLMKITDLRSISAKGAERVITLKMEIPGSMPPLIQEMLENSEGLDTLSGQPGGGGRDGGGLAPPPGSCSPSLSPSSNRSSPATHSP
human Peroxisome Proliferator-activated Receptor delta (PPARd), PPARD (gene 5467), sequence (Q03181 whole entry, looked up, the tested form may be a part): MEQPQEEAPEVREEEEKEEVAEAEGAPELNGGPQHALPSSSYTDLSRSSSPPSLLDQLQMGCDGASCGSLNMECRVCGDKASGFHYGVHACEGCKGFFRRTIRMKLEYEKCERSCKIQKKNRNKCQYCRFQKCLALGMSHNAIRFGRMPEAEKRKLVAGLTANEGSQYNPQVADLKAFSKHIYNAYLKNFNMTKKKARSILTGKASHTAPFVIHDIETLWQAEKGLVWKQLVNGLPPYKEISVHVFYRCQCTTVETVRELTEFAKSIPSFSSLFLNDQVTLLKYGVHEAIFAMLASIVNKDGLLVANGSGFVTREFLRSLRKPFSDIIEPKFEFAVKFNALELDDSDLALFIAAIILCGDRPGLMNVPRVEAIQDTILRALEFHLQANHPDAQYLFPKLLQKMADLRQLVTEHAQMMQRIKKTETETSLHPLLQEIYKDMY
Nuclear receptor subfamily 1 group I member 2 (Homo sapiens), sequence (O75469 whole entry, looked up, the tested form may be a part): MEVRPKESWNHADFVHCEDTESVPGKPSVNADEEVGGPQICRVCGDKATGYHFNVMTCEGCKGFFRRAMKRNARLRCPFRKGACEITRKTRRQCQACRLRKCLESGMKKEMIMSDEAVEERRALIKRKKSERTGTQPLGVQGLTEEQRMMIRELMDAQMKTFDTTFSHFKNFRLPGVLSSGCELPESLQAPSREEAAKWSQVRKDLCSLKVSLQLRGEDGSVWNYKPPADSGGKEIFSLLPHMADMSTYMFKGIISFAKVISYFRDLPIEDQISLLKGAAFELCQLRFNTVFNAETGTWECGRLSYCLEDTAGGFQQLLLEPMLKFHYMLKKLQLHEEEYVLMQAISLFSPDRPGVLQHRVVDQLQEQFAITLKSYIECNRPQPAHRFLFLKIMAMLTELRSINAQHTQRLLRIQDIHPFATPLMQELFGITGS
Peroxisome proliferator-activated receptor gamma (Homo sapiens), sequence (P37231 whole entry, looked up, the tested form may be a part): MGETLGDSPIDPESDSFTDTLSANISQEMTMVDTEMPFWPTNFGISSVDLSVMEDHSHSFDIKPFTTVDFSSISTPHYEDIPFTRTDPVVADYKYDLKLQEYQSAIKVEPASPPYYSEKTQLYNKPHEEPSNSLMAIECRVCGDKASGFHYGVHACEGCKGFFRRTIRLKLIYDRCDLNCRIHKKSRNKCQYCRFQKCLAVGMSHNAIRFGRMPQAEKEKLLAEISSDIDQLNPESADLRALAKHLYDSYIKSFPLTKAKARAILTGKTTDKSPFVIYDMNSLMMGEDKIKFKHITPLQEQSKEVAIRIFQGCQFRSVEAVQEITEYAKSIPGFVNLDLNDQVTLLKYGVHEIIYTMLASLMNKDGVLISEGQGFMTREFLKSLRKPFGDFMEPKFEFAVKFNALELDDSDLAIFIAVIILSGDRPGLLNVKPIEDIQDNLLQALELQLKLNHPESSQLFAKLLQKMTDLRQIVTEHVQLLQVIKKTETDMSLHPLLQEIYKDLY
human Retinoic Acid Receptor gamma (RARg), RARG (gene 5916), sequence (P13631 whole entry, looked up, the tested form may be a part): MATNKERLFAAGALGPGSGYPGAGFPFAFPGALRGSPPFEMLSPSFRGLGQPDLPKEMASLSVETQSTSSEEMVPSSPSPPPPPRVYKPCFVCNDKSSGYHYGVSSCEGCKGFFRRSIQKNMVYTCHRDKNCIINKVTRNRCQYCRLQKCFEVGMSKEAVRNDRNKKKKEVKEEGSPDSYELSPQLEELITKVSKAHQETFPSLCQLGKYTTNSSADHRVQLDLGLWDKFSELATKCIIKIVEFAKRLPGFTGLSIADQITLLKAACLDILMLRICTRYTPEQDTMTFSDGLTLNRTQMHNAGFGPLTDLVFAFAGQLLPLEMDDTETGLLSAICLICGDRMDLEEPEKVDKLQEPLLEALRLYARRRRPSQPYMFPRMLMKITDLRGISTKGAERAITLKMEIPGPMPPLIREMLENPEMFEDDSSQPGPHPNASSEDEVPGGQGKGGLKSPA
Myc proto-oncogene protein (Homo sapiens), sequence (P01106 whole entry, looked up, the tested form may be a part): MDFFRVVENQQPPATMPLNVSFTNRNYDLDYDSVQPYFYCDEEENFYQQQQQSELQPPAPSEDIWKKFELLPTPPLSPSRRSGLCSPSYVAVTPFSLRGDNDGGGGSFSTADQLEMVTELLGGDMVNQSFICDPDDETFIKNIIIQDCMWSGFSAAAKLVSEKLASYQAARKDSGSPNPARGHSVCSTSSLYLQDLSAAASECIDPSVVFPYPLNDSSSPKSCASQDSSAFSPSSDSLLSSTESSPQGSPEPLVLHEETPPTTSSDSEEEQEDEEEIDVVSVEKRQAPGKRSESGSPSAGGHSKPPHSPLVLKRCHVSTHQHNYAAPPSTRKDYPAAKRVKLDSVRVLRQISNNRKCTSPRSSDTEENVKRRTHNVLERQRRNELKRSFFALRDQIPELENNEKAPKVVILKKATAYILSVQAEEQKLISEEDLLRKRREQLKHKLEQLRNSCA
Nuclear respiratory factor 1 (Homo sapiens), sequence (Q16656 whole entry, looked up): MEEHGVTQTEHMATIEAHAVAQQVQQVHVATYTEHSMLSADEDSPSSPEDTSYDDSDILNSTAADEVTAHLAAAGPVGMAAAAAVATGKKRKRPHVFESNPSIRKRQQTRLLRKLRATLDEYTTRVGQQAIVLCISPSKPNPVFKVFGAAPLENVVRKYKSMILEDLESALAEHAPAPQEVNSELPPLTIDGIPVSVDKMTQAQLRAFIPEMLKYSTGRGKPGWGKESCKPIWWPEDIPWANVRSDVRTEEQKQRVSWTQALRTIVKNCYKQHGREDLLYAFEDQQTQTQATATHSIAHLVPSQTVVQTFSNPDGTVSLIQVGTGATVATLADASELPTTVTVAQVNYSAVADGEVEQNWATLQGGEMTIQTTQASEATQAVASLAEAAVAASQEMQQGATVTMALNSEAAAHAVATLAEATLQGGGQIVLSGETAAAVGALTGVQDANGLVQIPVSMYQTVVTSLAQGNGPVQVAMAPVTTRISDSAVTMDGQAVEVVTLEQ
Cellular tumor antigen p53 (Homo sapiens), sequence (P04637 whole entry, looked up, the tested form may be a part): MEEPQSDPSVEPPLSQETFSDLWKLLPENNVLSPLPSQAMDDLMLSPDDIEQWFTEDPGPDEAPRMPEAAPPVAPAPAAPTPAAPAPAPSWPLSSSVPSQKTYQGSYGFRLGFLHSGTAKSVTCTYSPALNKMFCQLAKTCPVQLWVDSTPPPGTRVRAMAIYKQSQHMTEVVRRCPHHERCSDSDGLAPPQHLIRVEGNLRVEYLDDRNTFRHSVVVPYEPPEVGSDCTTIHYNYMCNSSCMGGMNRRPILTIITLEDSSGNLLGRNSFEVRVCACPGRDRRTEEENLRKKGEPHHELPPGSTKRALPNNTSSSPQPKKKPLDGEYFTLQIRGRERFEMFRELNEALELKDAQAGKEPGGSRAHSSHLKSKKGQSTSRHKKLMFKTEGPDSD
human Retinoic Acid Receptor beta (RARb), RARB (gene 5915), sequence (P10826 whole entry, looked up, the tested form may be a part): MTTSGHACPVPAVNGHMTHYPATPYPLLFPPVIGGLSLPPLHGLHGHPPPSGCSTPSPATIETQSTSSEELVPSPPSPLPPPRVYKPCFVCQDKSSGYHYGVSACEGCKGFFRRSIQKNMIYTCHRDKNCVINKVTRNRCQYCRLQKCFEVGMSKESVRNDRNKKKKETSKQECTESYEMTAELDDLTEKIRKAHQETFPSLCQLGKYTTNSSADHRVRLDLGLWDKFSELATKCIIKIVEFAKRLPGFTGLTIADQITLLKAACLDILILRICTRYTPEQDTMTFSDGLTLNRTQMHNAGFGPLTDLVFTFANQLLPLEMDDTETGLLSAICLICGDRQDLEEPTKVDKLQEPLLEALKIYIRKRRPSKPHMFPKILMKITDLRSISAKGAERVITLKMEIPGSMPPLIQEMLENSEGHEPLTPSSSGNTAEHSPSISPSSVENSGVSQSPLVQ
human Peroxisome Proliferator-activated Receptor alpha (PPARa), PPARA (gene 5465), sequence (Q07869 whole entry, looked up): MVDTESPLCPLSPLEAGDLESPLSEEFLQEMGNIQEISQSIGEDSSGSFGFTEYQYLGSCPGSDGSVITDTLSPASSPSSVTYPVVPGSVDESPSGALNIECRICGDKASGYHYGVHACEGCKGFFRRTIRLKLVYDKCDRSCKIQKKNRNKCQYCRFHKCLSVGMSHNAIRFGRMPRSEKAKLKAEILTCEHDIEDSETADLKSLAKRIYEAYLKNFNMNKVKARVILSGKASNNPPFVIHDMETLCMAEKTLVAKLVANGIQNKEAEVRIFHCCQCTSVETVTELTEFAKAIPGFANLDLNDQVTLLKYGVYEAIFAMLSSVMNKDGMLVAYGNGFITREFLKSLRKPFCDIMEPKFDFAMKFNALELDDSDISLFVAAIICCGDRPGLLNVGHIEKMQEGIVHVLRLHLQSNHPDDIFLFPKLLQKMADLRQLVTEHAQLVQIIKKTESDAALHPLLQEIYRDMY

OCCCC(F)(F)C(F)(F)C(F)(F)C(F)(F)C(F)(F)C(F)(F)C(F)(F)C(F)(F)F
active: [7] 30.7 µM | [8] 13.1 µM and 26.1 µM | [9] 19.6 µM and 42.2 µM | [10] 39.9 µM and 46 µM | [11] 18.9 µM and 31.8 µM | [13] 22.4 µM and 45.5 µM | [16] 7.56 µM and 9.56 µM
not listed: [20]
inactive: all other assays above

CC(C)(C)C(=O)C1C(=O)c2ccccc2C1=O
active: [5] 31.5 µM | [6] 63.1 µM | [17] 28 µM | [18] 22.4 µM
not listed: [8] | [9] | [10] | [11] | [13] | [16]
inactive: all other assays above

O=S(=O)(O)CCC(F)(F)C(F)(F)C(F)(F)C(F)(F)F
not listed: [14] | [19] | [20]
inactive: all other assays above

CC(C)(C)c1cc(CCC(=O)NCCCCCCNC(=O)CCc2cc(C(C)(C)C)c(O)c(C(C)(C)C)c2)cc(C(C)(C)C)c1O
active: [18] 0.0823 µM
not listed: [12] | [14] | [15] | [19] | [20]
inactive: all other assays above

N#Cc1ccccc1O
not listed: [7] | [8] | [9] | [10] | [11] | [13] | [14] | [16]
inactive: all other assays above

O=C1OC(=O)c2ccc3c4c(ccc1c24)C(=O)OC3=O
inactive: [1] | [2] | [3] | [4] | [5] | [6] | [7] | [12] | [17] | [18]

COCCOCCC[Si](C)(O[Si](C)(C)C)O[Si](C)(C)C
inactive: [1] | [2] | [3] | [4] | [7] | [12] | [14] | [17] | [19]
active: [5] 1.64 µM | [6] 3.74 µM | [18] 1.47 µM

CC(C)=CCCC(C)O (configuration not stated)
inactive: [1] | [2] | [3] | [4] | [5] | [6] | [7] | [17]
